This is a sample that favours compounds with a hit; in the whole collection about 3.1% have one here.
ARNT TACC3 PPI – disruptors of human ARNT/TACC3 interaction; Q9Y6A5; AlphaScreen His-ARNT PAS-B/GST-TACC3 binding, luminescence; TACC3 fragment carries E629A point mutation; inhibition, % at 9.99 µM; 390,000 tested, 0.66% active; AID 623870;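 active = mean inhibition of replicates at least 50% and at least half of replicates each reaching 50%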;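 note: 0% = complete ARNT plus TACC3 wells and 100% = ARNT alone without TACC3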
HSF1 inh – HSF1 inhibition | 300,000 tested, 0.77% active | NIH3T3-HGL HSE-luciferase, MG132-induced, luminescence 8 h; hits give low values | AID 2098 | activity change, negative = inhibition, % at 7.5 µM (by protocol);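 active = more than half of replicate wells show activity change below -50%, luminescence cut by over half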;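 note: luciferase reports HSF-1 transcriptional activity via heat shock element; 0% = median of DMSO wells and -100% = zero luminescence signal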
HSP90 refold inh – inhibitors of HSP90 luciferase refolding in rabbit reticulocyte lysate; inhibition, % at 5.6 µM; 290,000 tested, 0.91% active; AID 1789; luciferase refolding luminescence, 3 h;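 active = inhibition above the screen-wide mean plus 3 SD, computed separately per campaign, cut at about 16% in these data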;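 note: 0% = DMSO wells and 100% = 60 µM geldanamycin wells; inhibitors lower the luminescence because luciferase stays unfolded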
HSF-1 act – increases HSF-1 driven luciferase reporter signal; NIH3T3-HGL HSF-1 luciferase reporter, MG132, 8 h; 100% = twice DMSO control signal; activation, % at 9 µM; 300,000 tested, 1.7% active;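 active = mean replicate activation of at least 50% with a set share of replicates each reaching 50%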;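 note: 0% = median of the neutral control wells and 100% = twice that signal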
HIF activator – HIF pathway transcriptional activation | activation, % at 7.5 µM (by protocol) | AID 1910 | 300,000 tested, 0.32% active | U2OS HRE-luciferase reporter, luminescence; normalized: DMSO 0%, desferrioxamine 100%;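 active = mean activation of at least 10% of the iron chelator positive control signal, with at least half of replicates also reaching 10%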
* hit, by the source's call; . = not tested or not shown.

SMILES	ARNT TACC3 PPI	HSF1 inh	HSP90 refold inh	HSF-1 act	HIF activator
CCCC(=O)Nc1ccc2c(c1)C(=O)N(C)C[C@H](OC)[C@H](C)CN(Cc1ccccc1)[C@@H](C)CO2	-9	.	.	.	.
O=C(c1cccc([N+](=O)[O-])c1)N1CCc2ccccc21	-1	-68*	-3	-73	-2
Cc1ccc([N+](=O)[O-])cc1S(=O)(=O)Nc1ccccn1	-3	-9	5	-20	0
O=C(CN1C(=O)CSC1=O)N1CCc2ccccc2C1	30*	4	3	6	0
O=[N+]([O-])c1ccc(Sc2cccc3cccnc23)c2cccnc12	2	69	0	110*	-2
O=C(O)c1ccn(Cn2cnc3ccccc32)n1	-20	-75*	0	-80	0
OCCC1CN(Cc2cccc(-n3cccn3)c2)CCN1Cc1ccccc1 (configuration not stated)	-3	-65*	4	-67	0
COc1ccc(/C=C/C(O)=C2/C(=O)N(C)C3(C)CC2c2ccccc2O3)cc1 (configuration not stated)	-3	22	2	65*	0
COC(=O)[C@H]1[C@H](CO)[C@H]2Cn3c(ccc(/C=C/c4ccccc4)c3=O)[C@H]2N1C(=O)C1CCCC1	-16	.	.	.	.
Cc1c(C(=O)C(=O)NCc2cccs2)c2ccccc2n1C	-5	-92*	-4	-93	0
O=C1c2ccccc2CCCC12N=NCC2c1cccc2ccccc12 (configuration not stated)	-1	-3	0	-7	-1
c1ccc(-c2nnc(N3CCN(c4ccccn4)CC3)c3ccccc23)cc1	27	-1	-3	-15	0
O=C(N[C@@H]1CC[C@H](CCNC(=O)C2CCCCC2)O[C@@H]1CO)c1ccncc1	-5	.	.	.	.
COc1ccc(CNC(=O)C2CCCN(S(=O)(=O)N3CCC(C)CC3)C2)c(OC)c1 (configuration not stated)	-2	1	3	-9	0
CCOc1ccc(NC(=O)c2ccco2)cc1	2	18	9	19	0
O=C(N/N=C/c1sc2ccccc2c1O)c1ccccc1	61*	197	5	270*	5
O=C(N=Nc1c(O)n(Cc2ccccc2)c2ccccc12)c1ccc(O)cc1	-7	51	3	62*	9
CCCN1C[C@@H](C)[C@H](OC)CN(C)C(=O)c2ccc(NC(=O)c3cnccn3)cc2OC[C@@H]1C	-10	.	.	.	.
CN(Cc1ccccc1)C(=O)c1ccc(NC(=O)C2=CSCCO2)cc1	-1	0	0	4	-1
CCn1c(COc2ccc(C)cc2)nnc1SCC(=O)Nc1ccc2c(c1)OCCO2	-3	-71*	-2	-76	0
COCc1[nH]nc2c1C(c1c(F)cccc1Cl)C(C#N)=C(N)O2 (configuration not stated)	-8	.	-3	.	.
COc1ccc(NC(=O)COC(=O)/C=C/C(=O)OCC(=O)Nc2ccc(OC)c(Cl)c2)cc1Cl	-3	97	2	138*	0
COc1ccc(/C=C2\CCc3ccccc3C2=O)cc1OC	-13	30	-22	68*	2
Cc1ccc(S(=O)(=O)N(C)c2c(C)ccc(S(=O)(=O)N3CCN(C=O)CC3)c2C)cc1	-1	1	-1	-4	0
COCC(=O)N(C)C[C@@H]1Oc2ncc(C#CCC3CCCC3)cc2C(=O)N([C@H](C)CO)C[C@H]1C	11	.	.	.	.
SMILES	ARNT TACC3 PPI	HSF1 inh	HSP90 refold inh	HSF-1 act	HIF activator
CC(=O)Nc1ccc(Nc2nc(C)c([N+](=O)[O-])c(Nc3ccc(NC(C)=O)cc3)n2)cc1	2	-4	-1	-5	469*
O=C(/C=C/c1ccc(Cl)cc1Cl)N1CCc2ccccc21	4	22	-4	55*	5
Cc1c(C#N)c(O)n(CCO)c(=O)c1N=Nc1ccc2c(c1)COC2=O	3	67	15	67*	1
COc1ccc(CNC(=O)C[C@@H]2C=C[C@@H](NC(=O)Nc3ccc4c(c3)OCO4)[C@H](CO)O2)cc1	0	.	.	.	.
O=c1[nH][nH]c(=S)n1C1CCCCC1	.	-4	2	18	0
O=C(NCCCn1ccnc1)/C(=C/c1ccc(F)cc1)NC(=O)c1ccccc1	62*	-12	-3	4	0
C[C@H](CO)N1C[C@H](C)[C@@H](CN(C)C(=O)Nc2ccc3c(c2)OCO3)Oc2ccc(N(C)C)cc2C1=O	10*	.	.	.	.
O=C(/C(=C(\[O-])c1ccccc1)[n+]1ccc2ccccc2c1)c1ccc(Cl)cc1	-40	-57*	2	-66	1
COc1ccc(S(=O)(=O)N(C)C[C@@H]2OCCCC[C@H](C)Oc3ccc(NS(=O)(=O)c4c(C)noc4C)cc3C(=O)N([C@H](C)CO)C[C@H]2C)cc1	-1	.	.	.	.
O=[N+]([O-])c1ccc(O)c(C=Nc2ccc3c(c2)OCCO3)c1	3	-64*	0	-68	0
O=C(CSc1ncnc2c1nnn2Cc1ccccc1)NC1CCCCC1	-10	66	-1	80*	1
O=[N+]([O-])c1ccc(CSc2nc3ccccc3[nH]2)cc1	2	67	2	121*	3
O=c1[nH]cc(-c2ccccc2)c(=O)[nH]1	-7	-18	-2	-19	1
CO[C@@H]1CN(C)C(=O)c2ccc(NS(=O)(=O)c3cn(C)cn3)cc2OC[C@H](C)N(C)C[C@@H]1C	1	.	.	.	.
C[C@H]1CCCCO[C@@H](CN(C)Cc2ccc(C(F)(F)F)cc2)[C@@H](C)CN([C@@H](C)CO)C(=O)c2cc(NC(=O)C3CCCCC3)ccc2O1	-2	.	.	.	.
COc1ccc(NC(=O)N(C)C[C@@H]2Oc3ccc(NC(=O)CCCCCC(=O)Nc4ccccc4N)cc3CC(=O)N([C@H](C)CO)C[C@@H]2C)cc1	7	.	.	.	.
COc1ccccc1NC(=O)CSc1nc2n[nH]c(C)c2c(=N)n1-c1ccccc1Cl	16	26	-3	60*	0
O=C(Cn1c(CO)nc2ccccc21)NCc1ccc2c(c1)OCO2	-9	-1	-4	3	0
COc1ccc(NC(=O)CSc2nnc(Cn3cnc([N+](=O)[O-])n3)n2C)cc1	2	34	-4	67*	0
C[C@@H]1CN([C@@H](C)CO)C(=O)c2cc(NC(=O)Nc3cccc4ccccc34)ccc2O[C@@H](C)CCCCO[C@@H]1CN(C)C(=O)C1CCCCC1	30	.	.	.	.
CN1CCc2c(sc3c2C(=O)NC(c2ccc(-c4ccc(Cl)cc4)o2)N3)C1 (configuration not stated)	5	-86*	3	-90	0
CCCC(=O)OCCNc1cc(Sc2nccn2C)c2nonc2c1[N+](=O)[O-]	-4	234	2	290*	0
CCCC(=O)Nc1ccc2c(c1)C(=O)N(C)C[C@@H](OC)[C@H](C)CN(Cc1ccccc1OC)[C@H](C)CO2	-4	.	.	.	.
O=C(NCCCN1CCOCC1)c1cc(-c2cccs2)on1	1	2	3	3	20*

Bioassay records deposited in PubChem BioAssay by several laboratories.
